Data on eleven compounds can be found in PubChem BioAssay (Tox21).

Inconclusive results are not listed. The source made the active and inactive calls. Unless noted, calls follow the shape of the dose curve; as a rule, active = well fitted curve in the direction sought with a large enough effect in the repeat runs; inconclusive = weak or mixed curves; inactive = no such curve, though single readings can be large; an effect the other way counts as inactive or inconclusive.

Assay [1] can be described thus: qHTS assay to identify aromatase inhibitors - cell viability counter screen (AID 743084;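 also: cells stimulated with testosterone during compound exposure; nearly all actives have a fitted effect of over 55% in size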; also: potency is read from the fitted curve at half-maximal effect). (In general: qHTS replaces the single test concentration by a dilution series.)
In assay [2] the target is Aryl hydrocarbon receptor (Homo sapiens) (UniProt P35869). Put plainly: qHTS assay to identify small molecule that activate the aryl hydrocarbon receptor (AhR) signaling pathway (AID 743085). Also: nearly all actives have a fitted effect of over 15% in size. Also: potency is read from the fitted curve at half-maximal effect.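 As to activation: HG2L7.5c1 human HepG2 liver cells with stably integrated DRE-driven firefly reporter; series mostly up to about 70 µM.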 The gist of the method:
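24 h compound exposure, 37C, HepG2-derived HG2L7.5c1 cells with DRE-responsive luciferase. Readouts: fluorescence viability, then luminescence at room temperature after 30 min.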

Assay [3] concerns the target Peroxisome proliferator-activated receptor gamma (Homo sapiens) (UniProt P37231). Put plainly: qHTS assay to identify small molecule agonists of the peroxisome proliferator-activated receptor gamma (PPARg) signaling pathway (AID 743094; active = well fitted activation curve with a large enough effect in the signal ratio in the repeat runs, not every such curve was filed as active; the % refers to the signal ratio). The gist of the method: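 Compounds dissolved in DMSO were added to PPARg UAS-bla HEK293H cells for 17 h at 37C, and reporter expression was quantified by fluorescence intensity after 1 h with LiveBLAzer B/G FRET substrate.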

The nature of assay [4]: qHTS assay to identify small molecule antagonists of the peroxisome proliferator-activated receptor gamma (PPARg) signaling pathway - cell viability counter screen (AID 743194). Also: nearly all actives have a fitted effect of over 55% in size. Also: potency is read from the fitted curve at half-maximal effect. The procedure, abridged: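 Cytotoxicity counter screen in PPARg-bla HEK293H cells, same wells as reporter assay. Compounds plus 50 nM rosiglitazone (final) for 17 h at 37 C, then viability read by CellTiter-Glo luminescence.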

Assay [5] is described as follows: qHTS assay for small molecule agonists of the antioxidant response element (ARE) signaling pathway - cell viability counter screen (AID 743203; calls by dose curve; also: nearly all actives have a fitted effect of over 55% in size; also: potency is read from the fitted curve at half-maximal effect). The procedure, abridged:
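Following 16 hrs of compound treatment at 37C, HepG2 cells with an ARE-controlled beta-lactamase gene were lysed with CellTiter-Glo. Luminescence was read after 30 min at room temperature.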

Assay [6] can be described thus: qHTS assay for small molecule activators of the heat shock response signaling pathway - cell viability counter screen (AID 743209). Also: nearly all actives have a fitted effect of over 50% in size. Also: potency is read from the fitted curve at half-maximal effect. The gist of the method:
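Readout: CellTiter-Glo luminescence, 30 min at room temperature. System: HSE-bla HeLa cells, 1500/well, plated overnight. Treatment: compounds in DMSO, 5 h at 37 C.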

A short description of assay [7]: qHTS assay to identify small molecule agonists of the peroxisome proliferator-activated receptor delta (PPARd) signaling pathway - cell viability counter screen (AID 743211). Also: nearly all actives have a fitted effect of over 55% in size. Also: potency is read from the fitted curve at half-maximal effect. The gist of the method:
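Luminescent ATP viability assay (CellTiter-Glo, 30 min RT) in UAS-bla HEK293H cells carrying the PPAR delta reporter construct, 3000 cells/well, after a 17 h compound treatment at 37 C.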

The nature of assay [8]: qHTS assay to identify small molecule agonists of the farnesoid-X-receptor (FXR) signaling pathway - cell viability counter screen (AID 743218). Also: nearly all actives have a fitted effect of over 45% in size. Also: potency is read from the fitted curve at half-maximal effect. The procedure, abridged:
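Parallel cytotoxicity test: compound-treated (16 h, 37 C) HEK 293T FXR-bla reporter cells were lysed with CellTiter-Glo and luminescence recorded.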

Assay [9] can be described thus: qHTS assay to identify small molecule antagonists of the farnesoid-X-receptor (FXR) signaling pathway - cell viability counter screen (AID 743221; active = well fitted cell-killing curve with a large enough effect in the repeat runs, not every such curve was filed as active; also: nearly all actives have a fitted effect of over 50% in size; also: potency is read from the fitted curve at half-maximal effect). The gist of the method:
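In GeneBLAzer FXR-UAS-bla HEK 293T cells stimulated with 50 uM chenodeoxycholic acid (final), compounds acted for 16 h at 37 C. Viability was assessed afterwards by CellTiter-Glo luminescence.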

Assay [10] has as its target Peroxisome proliferator-activated receptor delta (Homo sapiens) (UniProt Q03181). Put plainly: qHTS assay to identify small molecule agonists of the peroxisome proliferator-activated receptor delta (PPARd) signaling pathway (AID 743212; calls by dose curve). The gist of the method: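 Quantitative high-throughput agonist screen in a HEK293H beta-lactamase reporter line under UAS control. Compounds in DMSO, at 37 C. Fluorescence read after 2 h with FRET substrate at room temperature.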

Assay [11] in a line: qHTS assay to identify small molecule antagonists of the peroxisome proliferator-activated receptor delta (PPARd) signaling pathway - cell viability counter screen (AID 743213). Also: nearly all actives have a fitted effect of over 50% in size. Also: potency is read from the fitted curve at half-maximal effect. The gist of the method:
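Cytotoxicity counter screen: CellTiter-Glo luminescence read 30 min after addition, in the same wells as the reporter assay. There, PPARd UAS-bla HEK293H cells (3000/well) were treated 17 h at 37 C with compound and 300 nM L165041.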

The target of assay [12] is Peroxisome proliferator-activated receptor delta (Homo sapiens) (UniProt Q03181). As to the kind of experiment: qHTS assay to identify small molecule antagonists of the peroxisome proliferator-activated receptor delta (PPARd) signaling pathway (AID 743215; active = well fitted inhibition curve with a large enough effect in the signal ratio in the repeat runs, not every such curve was filed as active; the % refers to the signal ratio;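 also: cells stimulated with agonist L165041 at 300 nM final during compound exposure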; also: potency is read from the fitted curve at half-maximal effect). The gist of the method: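 HEK293H UAS-bla, PPARd; agonist L165041 300 nM final with cpd in DMSO; 37 C 17 h; FRET substrate, RT 2 h; fluorescence intensity.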

For assay [13], the target named is Bile acid receptor (Homo sapiens) (UniProt Q96RI1). As to the kind of experiment: qHTS assay to identify small molecule antagonists of the farnesoid-X-receptor (FXR) signaling pathway (AID 743217; active = well fitted inhibition curve with a large enough effect in the signal ratio in the repeat runs, not every such curve was filed as active; the % refers to the signal ratio; also: potency is read from the fitted curve at half-maximal effect). The procedure, abridged:
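GeneBLAzer FXR-UAS-bla HEK 293T, CDCA-stimulated (50 uM final). Compound treatment 16 h, 37 °C. Detection: beta-lactamase cleavage of B/G FRET substrate, fluorescence.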

Assay [14] deals with Peroxisome proliferator-activated receptor gamma (Homo sapiens) (UniProt P37231). As to the kind of experiment: qHTS assay to identify small molecule antagonists of the peroxisome proliferator-activated receptor gamma (PPARg) signaling pathway (AID 743191; calls by dose curve; also: nearly all actives have a fitted effect of over 30% in size; also: potency is read from the fitted curve at half-maximal effect). The gist of the method: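 GeneBLAzer PPARg UAS-bla HEK293H cells, 5 h post-plating, exposed to compounds 17 h at 37C. LiveBLAzer B/G FRET substrate added for 1 h at room temperature; beta-lactamase reporter read by fluorescence intensity.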

The nature of assay [15]: qHTS assay for small molecule activators of the heat shock response signaling pathway (AID 743210; active = well fitted activation curve with a large enough effect in the signal ratio in the repeat runs, with a control signal flat, not every such curve was filed as active; the % refers to the signal ratio;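 also: HeLa cells with beta-lactamase reporter driven by heat shock elements; series mostly up to about 63 µM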). The gist of the method:
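Quantitative high-throughput format using an engineered HeLa line in which heat shock response elements drive beta-lactamase; after 5 h with compound, cells received a B/G FRET substrate and fluorescence was read.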

For assay [16], the target named is Vitamin D3 receptor (Homo sapiens) (UniProt P11473). Put plainly: qHTS assay to identify small molecule agonists of the vitamin D receptor (VDR) signaling pathway (AID 743222; calls by dose curve). The gist of the method: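 In VDR-bla cells, compound-induced beta-lactamase expression is quantified by FRET substrate fluorescence. Treatment lasts 16 h at 37C; substrate develops 2 h at room temperature.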

Assay [17] in a line: qHTS assay to identify small molecule that activate the aryl hydrocarbon receptor (AhR) signaling pathway - cell viability counter screen (AID 743086).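 Also: HepG2 liver cells carrying the AhR DRE luciferase reporter; series mostly up to about 70 µM; nearly all actives have a fitted effect of over 45% in size.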 The procedure, abridged:
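HepG2-AhR-luc (HG2L7.5c1) cells, 4000/well, treated 24 h at 37 C with compound; viability measured as CellTiter-Fluor fluorescence after 30 min in the same wells as the luciferase read.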

A short description of assay [18]: qHTS assay for small molecule agonists of the antioxidant response element (ARE) signaling pathway (AID 743202; active = well fitted activation curve with a large enough effect in the signal ratio in the repeat runs, not every such curve was filed as active; the % refers to the signal ratio). The procedure, abridged: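 Agonist mode reporter screen: HepG2 cells with ARE-controlled beta-lactamase are incubated with test compounds for 16 h at 37 C, and beta-lactamase activity is measured as fluorescence of cleaved B/G FRET substrate.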
For assay [19], the target named is Vitamin D3 receptor (Homo sapiens) (UniProt P11473). Put plainly: qHTS assay to identify small molecule antagonists of the vitamin D receptor (VDR) signaling pathway (AID 743223; active = well fitted inhibition curve with a large enough effect in the signal ratio in the repeat runs, not every such curve was filed as active; the % refers to the signal ratio). The gist of the method: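 Agonist 1alpha,25-dihydroxyvitamin D3 (3 nM in well) was added with each compound to VDR-bla cells preincubated 4 h. Cells stood 16 h at 37C, then FRET substrate 2 h at room temperature; fluorescence intensity recorded.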

Sequence of Bile acid receptor (Homo sapiens) (Q96RI1 whole entry, looked up): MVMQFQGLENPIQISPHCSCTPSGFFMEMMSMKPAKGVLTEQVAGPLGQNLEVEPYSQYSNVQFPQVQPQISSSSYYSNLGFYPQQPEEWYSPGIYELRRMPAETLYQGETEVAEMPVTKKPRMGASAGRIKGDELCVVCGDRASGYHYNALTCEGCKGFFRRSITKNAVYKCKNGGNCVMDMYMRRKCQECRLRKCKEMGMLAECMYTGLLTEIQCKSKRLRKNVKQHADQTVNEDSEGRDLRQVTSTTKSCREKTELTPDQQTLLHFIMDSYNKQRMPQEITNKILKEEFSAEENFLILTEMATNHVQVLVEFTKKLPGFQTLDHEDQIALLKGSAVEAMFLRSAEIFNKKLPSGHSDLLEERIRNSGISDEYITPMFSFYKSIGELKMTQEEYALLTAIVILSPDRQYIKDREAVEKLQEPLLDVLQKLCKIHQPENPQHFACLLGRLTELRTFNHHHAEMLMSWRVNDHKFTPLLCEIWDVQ
Sequence of Aryl hydrocarbon receptor (Homo sapiens) (P35869 whole entry, looked up): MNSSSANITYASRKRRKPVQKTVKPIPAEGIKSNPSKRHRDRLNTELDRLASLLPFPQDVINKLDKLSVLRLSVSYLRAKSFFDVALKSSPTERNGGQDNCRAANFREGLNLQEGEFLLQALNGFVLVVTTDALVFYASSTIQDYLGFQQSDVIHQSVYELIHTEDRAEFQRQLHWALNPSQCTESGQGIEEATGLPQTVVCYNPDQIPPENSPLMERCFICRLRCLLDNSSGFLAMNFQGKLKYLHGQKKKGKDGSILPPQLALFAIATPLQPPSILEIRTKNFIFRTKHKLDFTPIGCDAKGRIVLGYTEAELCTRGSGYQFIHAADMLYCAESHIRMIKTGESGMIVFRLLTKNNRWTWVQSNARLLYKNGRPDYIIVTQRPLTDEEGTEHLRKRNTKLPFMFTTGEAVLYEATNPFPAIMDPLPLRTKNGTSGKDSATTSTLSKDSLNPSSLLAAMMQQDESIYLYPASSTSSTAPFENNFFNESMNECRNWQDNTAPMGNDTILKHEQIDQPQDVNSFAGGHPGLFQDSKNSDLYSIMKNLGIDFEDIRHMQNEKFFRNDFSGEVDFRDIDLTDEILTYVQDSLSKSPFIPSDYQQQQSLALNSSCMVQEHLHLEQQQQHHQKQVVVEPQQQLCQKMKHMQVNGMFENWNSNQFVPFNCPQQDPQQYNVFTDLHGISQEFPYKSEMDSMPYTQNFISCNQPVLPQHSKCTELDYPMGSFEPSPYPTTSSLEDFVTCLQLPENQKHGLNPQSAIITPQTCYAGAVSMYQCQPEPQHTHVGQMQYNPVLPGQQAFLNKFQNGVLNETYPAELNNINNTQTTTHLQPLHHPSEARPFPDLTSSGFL
Sequence of Vitamin D3 receptor (Homo sapiens) (P11473 whole entry, looked up): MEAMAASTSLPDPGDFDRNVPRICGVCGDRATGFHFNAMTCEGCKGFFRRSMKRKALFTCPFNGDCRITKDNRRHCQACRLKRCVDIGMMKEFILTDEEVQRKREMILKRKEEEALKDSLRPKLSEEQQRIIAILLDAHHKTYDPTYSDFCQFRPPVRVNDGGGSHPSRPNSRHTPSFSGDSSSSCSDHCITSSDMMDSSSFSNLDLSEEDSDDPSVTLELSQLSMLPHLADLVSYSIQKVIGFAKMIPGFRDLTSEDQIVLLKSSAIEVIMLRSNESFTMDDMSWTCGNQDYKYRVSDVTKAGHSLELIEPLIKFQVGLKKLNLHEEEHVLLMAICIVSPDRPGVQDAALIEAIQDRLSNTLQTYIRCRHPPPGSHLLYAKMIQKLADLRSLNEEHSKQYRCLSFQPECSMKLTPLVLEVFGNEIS
Sequence of Peroxisome proliferator-activated receptor gamma (Homo sapiens) (P37231 whole entry, looked up): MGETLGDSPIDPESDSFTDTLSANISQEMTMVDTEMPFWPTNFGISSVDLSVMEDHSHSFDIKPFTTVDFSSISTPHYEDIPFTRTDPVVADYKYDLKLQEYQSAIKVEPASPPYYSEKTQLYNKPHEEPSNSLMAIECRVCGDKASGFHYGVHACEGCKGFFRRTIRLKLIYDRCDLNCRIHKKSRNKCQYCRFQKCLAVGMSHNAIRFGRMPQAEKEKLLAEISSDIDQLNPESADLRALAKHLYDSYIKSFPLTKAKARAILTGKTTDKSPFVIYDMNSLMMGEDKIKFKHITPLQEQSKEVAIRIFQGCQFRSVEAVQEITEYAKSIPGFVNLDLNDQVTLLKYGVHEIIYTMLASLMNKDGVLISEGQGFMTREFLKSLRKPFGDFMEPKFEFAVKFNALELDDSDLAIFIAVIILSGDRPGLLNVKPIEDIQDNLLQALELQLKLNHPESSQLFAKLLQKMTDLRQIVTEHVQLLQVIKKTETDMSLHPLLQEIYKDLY
Sequence of Peroxisome proliferator-activated receptor delta (Homo sapiens) (Q03181 whole entry, looked up): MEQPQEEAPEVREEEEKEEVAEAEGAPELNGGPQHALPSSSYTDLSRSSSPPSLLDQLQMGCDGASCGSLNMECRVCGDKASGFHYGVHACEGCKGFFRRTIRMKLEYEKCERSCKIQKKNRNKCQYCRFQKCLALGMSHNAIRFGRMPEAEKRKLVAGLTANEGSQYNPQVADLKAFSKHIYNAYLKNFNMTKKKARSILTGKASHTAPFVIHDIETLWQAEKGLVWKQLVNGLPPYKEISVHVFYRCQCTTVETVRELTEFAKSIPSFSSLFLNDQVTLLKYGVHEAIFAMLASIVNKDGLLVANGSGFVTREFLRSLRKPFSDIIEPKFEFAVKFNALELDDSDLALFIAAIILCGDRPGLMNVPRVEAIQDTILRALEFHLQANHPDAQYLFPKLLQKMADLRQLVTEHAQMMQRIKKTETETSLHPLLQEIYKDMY

Turning to `CCCC(=O)OC[C@@H](OC(=O)CCC)[C@@H](OC(=O)CCC)[C@H](Cn1c2nc(=O)[nH]c(=O)c-2nc2cc(C)c(C)cc21)OC(=O)CCC`, the Potency result in assay [1], in assay [2], in assay [3], in [4], in [6] and in assay [7] was “inactive” throughout. Besides, the Potency result in assay [8] and in assay [9] was “inactive” in each case. Besides, the Potency in assay [5] was 26.6 µM (active).
As to `CCCCCCCC/C=C\CCCCCCCCOCCO`, the Potency in [1] was 79.4 µM (active); in assay [4], 56.8 µM (active); in assay [5], 63.1 µM (active); in [6] it was 28.4 µM (active); in assay [8], 22.6 µM (active); in [9], 28.4 µM (active). In assay [2], the Potency entry is “inactive”.
Take `CC1=C(/C=C/C(C)=C/C=C/C(C)=C/C=O)C(C)(C)CCC1`: the Potency is 30.5 µM (active) in assay [1]; 60.8 µM (active) in assay [5]; 34.5 µM (active) in assay [6]; 12.2 µM (active) in assay [7]; 43.4 µM (active) in assay [11]; 48.7 µM (active) in [12]. Moreover, the Potency was 61.3 µM (active) in [13], 21.8 µM (active) in [8] and 48.7 µM (active) in assay [9]. Further, the Potency result in assay [2] and in assay [10] was “inactive” in each case.
As for `CSc1ccc(/C=C2/C(C)=C(CC(=O)O)c3cc(F)ccc32)cc1`, the Potency entry in [1], in [4], in [5], in assay [6], in assay [11] and in assay [9] was “inactive” in each case. Moreover, the Potency in assay [2] is 9.44 µM (active).
As for `CCCCCCCCn1sc(Cl)c(Cl)c1=O`, the Potency in assay [1] was 5.45 µM (active); in [14], 49 µM (active); in assay [4], 21.9 µM (active); in [5] it was 4.33 µM (active); in assay [7] it was 3.09 µM (active); in assay [13] it was 43.6 µM (active). Further, the Potency in [8] was 4.36 µM (active); in assay [9], 9.77 µM (active). The Potency result in assay [2] and in assay [3] was “inactive” each time.
`O=C1C=CC(=O)N1c1ccc(Cc2ccc(N3C(=O)C=CC3=O)cc2)cc1`: the Potency in assay [1] was 9.69 µM (active); in assay [4], 13.8 µM (active); in assay [5], 17.2 µM (active); in assay [6], 17.4 µM (active); in assay [11], 34.7 µM (active). Further, the Potency result in assay [2] and in assay [10] was “inactive” in each case.
As for `CCC1=C[C@@H]2CN(C1)Cc1c([nH]c3ccccc13)[C@@](C(=O)OC)(c1cc3c(cc1OC)N(C)[C@H]1[C@@](O)(C(=O)OC)[C@H](OC(C)=O)[C@]4(CC)C=CCN5CC[C@]31[C@@H]54)C2`, the Potency result in [1], in assay [2], in assay [4], in assay [6], in assay [15] and in assay [12] was “inactive” throughout. Moreover, the Potency result in [16] was “inactive”. The Potency is 29.8 µM (active) in assay [7] and 26.6 µM (active) in [8].
For the compound `C[C@H]1[C@H]2CC[C@H]3[C@@H]4CC=C5C[C@@H](N(C)C)CC[C@]5(C)[C@H]4CC[C@]23CN1C`, the Potency entry in assay [1], in [17], in assay [3], in assay [14], in assay [18] and in [5] was “inactive” each time. For the same compound, the Potency result in assay [6], in [15], in [7], in [11], in [13] and in assay [8] was “inactive” each time. For the same compound, the Potency result in assay [9] and in assay [16] was “inactive” each time.
Turning to `COc1cc(/C=C/C(=O)O[C@H]2CC[C@]34C[C@]35CC[C@]3(C)[C@@H]([C@H](C)CCC=C(C)C)CC[C@@]3(C)[C@@H]5CC[C@H]4C2(C)C)ccc1O`, the Potency result in assay [1], in [17], in assay [3], in [14], in [4] and in [5] was “inactive” in each case. The Potency entry in assay [6], in [7], in [10], in assay [11], in assay [12] and in assay [13] was “inactive” in each case. Further, the Potency entry in assay [8] and in assay [9] was “inactive” each time.
For `c1cc(C(c2ccc(OCC3CO3)cc2)c2ccc(OCC3CO3)cc2)ccc1OCC1CO1` (configuration not stated), the Potency in [1] is 54.5 µM (active); in [4] it was 21.9 µM (active); in assay [7] it was 54.9 µM (active). Moreover, the Potency entry in [2], in assay [6] and in assay [9] was “inactive” each time.
`Nc1ccccc1O`: the results for the Potency in assay [1] and in assay [2] were 67.7 µM (active) and 21.4 µM (active), respectively. Moreover, the Potency entry in assay [4], in assay [15], in [7], in [10], in [11] and in [12] was “inactive” in each case. The Potency result in assay [13], in assay [8], in [9], in assay [16] and in [19] was “inactive” each time.
